Assay results as given in the supplement of paper PMC6555819.

Key:
Assay in all cases: PBM binding z-score (relative to random genomic background probes); higher = stronger binding; sequences stand for … in GC…GCGATTGACAGCGTAGAATGAAGG
[1] = system: FXR:RXRa (NR concentration 270 nM, RXRa partner concentration 90 nM)
In short: (§1)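 Probes were double-stranded and carried 34-nt variable regions with direct-repeat seeds, single-nucleotide variants, half-site ablations and random human genomic background sequences, printed on custom Agilent 4×180K protein-binding microarrays. Arrays were incubated 1 h with ligand-free nuclear receptor dimers in PBS pH 7.4, 2% milk, 0.02% Triton X-100, 1 mM DTT, 0.2 mg/mL BSA and 0.4 mg/ml salmon testes DNA. Antibodies against each partner (one per run) detected binding, and scanned fluorescence was regression-normalized. Binding z-scores use the random background probes as reference.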

[2] = system: LXRa:RXRa (NR concentration 270 nM, RXRa partner concentration 90 nM)
In short: as §1

[3] = system: LXRa homodimer (NR concentration 270 nM)
In short: as §1

[4] = system: LXRb:RXRa (NR concentration 270 nM, RXRa partner concentration 90 nM)
In short: as §1

[5] = system: LXRb homodimer (NR concentration 270 nM)
In short: as §1

[6] = system: PPARa:RXRa (NR concentration 270 nM, RXRa partner concentration 90 nM)
In short: as §1

[7] = system: PPARg:RXRa (NR concentration 180 nM, RXRa partner concentration 90 nM)
In short: as §1

[8] = system: PPARg:RXRa 270nM:90nM, anti-RXR (NR concentration 270 nM, RXRa partner concentration 90 nM)
In short: as §1

[9] = system: PPARg:RXRa 30nM:10nM, anti-RXR (NR concentration 30 nM, RXRa partner concentration 10 nM)
In short: as §1

[10] = system: PPARg:RXRa 90nM:30nM, anti-RXR (NR concentration 90 nM, RXRa partner concentration 30 nM)
In short: as §1

Row | Sequence | PBM binding z-score [1] | PBM binding z-score [2] | PBM binding z-score [3] | PBM binding z-score [4] | PBM binding z-score [5] | PBM binding z-score [6] | PBM binding z-score [7] | PBM binding z-score [8] | PBM binding z-score [9] | PBM binding z-score [10]
1 | CCTATTGGGCCAAAAAGGTCATTGATGCCGATAA | 3.69 | 4.37 | 2.45 | 4.04 | 0.266 | 4.6 | 2.25 | 3.39 | 0.941 | 2.81
2 | TGAATGAGGTTATAAGATGAGGGAACGTTGCAAA | 1.51 | 1.28 | -0.0389 | 1.09 | 0.338 | 2.36 | 1.1 | 1.61 | 1.03 | 1.43
3 | ATCGAAAGGACGAAGGTGAGTATACCCACCCGAA | -0.0229 | 0.0207 | -0.291 | -0.347 | -0.118 | -0.0423 | 1.05 | 0.837 | 0.489 | 0.641
4 | CGTCAAGGTTCAACTAAGGTAACGTAAAGCACGC | 5.26 | 4.66 | 1.12 | 2.96 | 0.335 | 4.18 | 2.49 | 2.73 | 0.464 | 1.82
5 | ATCTCTAGGTAAAAAGTTCAGTGAAAGAGAGGAC | 1.28 | 1.39 | 1.03 | 0.921 | 0.888 | 1.98 | 2.7 | 3.72 | 2.6 | 3.68
6 | CTACCAAGGTGAACCAGGTCGTTGATTACTATTC | 0.862 | 1.52 | -0.0698 | 1.8 | -0.718 | 2.61 | 1.19 | 1.54 | 0.0677 | 0.58
7 | ACTTACGGGTCAACGAGGTTATAGGACGCGTATA | 5.95 | 5.07 | 0.89 | 4.43 | 0.538 | 5.78 | 5.7 | 5.53 | 2.04 | 4.25
8 | TCATATAGGTAAATGCTAGGTGAAATTCCGATCT | 0.456 | 0.522 | -0.0474 | 0.729 | 0.187 | 1.17 | 0.929 | 2.31 | 3.86 | 3.3
9 | AATACAGGGTCATCGCAGGCCAGAGTACGCACAG | 7.15 | 6.19 | 2.29 | 4.62 | 1.25 | 5.93 | 6.6 | 6.2 | 2.73 | 4.39
10 | ATCGAAAGGTCGAAGGTGAGTTTACCCACCCGAA | 4.75 | 3.73 | 0.479 | 2.89 | 0.226 | 4.78 | 4.38 | 4.6 | 2.08 | 3.81
11 | ACTCGGAGAACAAAGGTCAGAGCTACGCCAGTGA | 3.2 | 3.85 | 1.8 | 3.29 | 0.2 | 4.69 | 5.98 | 5.81 | 4.63 | 6.07
12 | CCTCGGAGGACAAAAGGTCAGAGCTGTCCGCTTT | 3.66 | 4.52 | 2 | 3.34 | -0.114 | 3.96 | 1.65 | 3.76 | 1.1 | 3.22
13 | GCTGCTAGGTCAGGTTGGTCATCTAACGGGTACG | 1.59 | 1.01 | 0.226 | 0.755 | 0.00509 | 1.45 | 0.55 | 1.02 | -0.203 | 0.295
14 | ATCTCTAGGTAACCCAGTTCAGTGAATGCCGAAC | 0.242 | 0.741 | 0.606 | 0.843 | 0.72 | 1.72 | 1.52 | 1.69 | 0.311 | 1.12
15 | ATCTCTAGGTAAGACTCAGATCAGTGAAGAACGC | 0.264 | 0.336 | 0.262 | -0.0617 | 0.692 | -0.153 | 0.264 | 0.0019 | 0.134 | 0.3
16 | CCGACTGGGGCATGAGGTTACCATAAGCCAGCCC | 0.319 | 1.56 | -0.254 | 0.386 | -1.09 | 1.72 | 2.04 | 2.41 | 0.402 | 1.62
17 | GCATATAGGTATTACAAGGTGAAAGTCCGATTGT | 0.758 | 0.25 | 0.246 | 0.0719 | -0.375 | 1.38 | 0.78 | 0.981 | 0.434 | 0.722
18 | ATCTGTAGGTTACATCCGGGTCATTCAGGCTATG | 1.94 | 4.67 | 1.97 | 2.81 | 1.35 | 3.22 | 1.98 | 2.56 | 0.963 | 1.83
19 | TCATATAAGTAAACAGGTGAAAGTCCGTAAGTTA | 1.27 | 1.25 | 0.422 | 1.2 | 0.0139 | 1.55 | 1.32 | 2.57 | 4.41 | 3.57
20 | GCTTGTAGATCAGGGTTAAGAAAGACTAAGCTAA | 0.433 | 0.899 | -0.568 | 0.723 | -0.466 | 1.55 | 0.746 | 1.1 | 0.497 | 0.871
21 | AGTCAAAGTTCATCTAGGTACCGTAAGATATGCT | 6.55 | 6.25 | 5.57 | 3.95 | 1.62 | 4.76 | 6.25 | 6.29 | 3.36 | 5.38
22 | CCTCGGTGGACAACAGGAGGTCAGAGCTGCCAGA | 0.578 | 1.81 | 1.76 | 1.05 | -0.647 | 1.67 | 0.123 | 0.139 | -0.911 | -0.207

Row | Sequence | PBM binding z-score [1] | PBM binding z-score [2] | PBM binding z-score [3] | PBM binding z-score [4] | PBM binding z-score [5] | PBM binding z-score [6] | PBM binding z-score [7] | PBM binding z-score [8] | PBM binding z-score [9] | PBM binding z-score [10]
23 | TCTCGGAGGACACGAAGGTAAGAGCTTTCCAGAG | 0.0947 | -0.361 | -0.534 | -0.695 | -1.37 | -0.0207 | -0.0725 | 0.91 | 2.21 | 1.39
24 | GCTCGGAGGATAAGGTCAGAGCTTTGTCCGTAGA | 2.22 | 1.66 | -0.483 | 1.26 | -1.34 | 2.62 | 0.136 | 1.3 | -0.139 | 0.94
25 | CGTCCAAGGTCAAGGTAAGTGAAAGAGACTCGAA | 7.13 | 5.23 | 0.112 | 3.72 | 0.343 | 5.58 | 5.26 | 5.51 | 1.81 | 4.01
26 | ATAGCAAGGTGATCGTGAGGTCGTTGATACTAAC | 1.34 | 0.986 | 0.104 | 0.673 | -0.808 | 1.47 | 0.359 | 0.22 | 0.0107 | -0.0753
27 | TCTAGTTGGTCAAACGTCACACACTCGAAATGCG | 0.778 | 0.664 | 0.422 | 0.693 | 0.281 | 2.06 | 3.61 | 4.92 | 4.37 | 5.13
28 | CGTCCAAGGCCAGAGAGGTCAGTGAATGCCGAGT | 1.34 | 1.44 | 0.491 | 1.74 | -0.859 | 2.28 | 0.0517 | 0.653 | -0.871 | -0.148
29 | CATACAGGGTCACCTAGGCCAGAGTAGGGACGGC | 6.41 | 4.26 | 0.036 | 3.35 | 0.688 | 5.64 | 6.1 | 5.1 | 2.1 | 3.77
30 | ACTCGGAGGACAAAGGTCAGAGCAACGCCAGTGA | 4.23 | 4.45 | 1.56 | 3.47 | 0.134 | 5.14 | 7.86 | 7.16 | 6.17 | 7.18
31 | ATCTCTAGGTAAATATAGTTCAGTGAATGCAAAT | 0.614 | 5.89 | 1.51 | 2.5 | 1.12 | 0.691 | 1.16 | 0.903 | 1.13 | 1.05
32 | CCGACTGGGGCAAAGGATACCATACTCAGTACGA | -0.424 | -0.501 | -0.0956 | -0.347 | -1.05 | 1.32 | 4.4 | 5.19 | 3.28 | 5.31
33 | ATCTCTAGTTAACAAGTTCAGTGAAAGAGAGGAC | 0.682 | 1.12 | 0.782 | 0.883 | 1.22 | 0.724 | 0.29 | 0.54 | 0.48 | 0.596
34 | AGAACGAGGGCCATGAGTTGATAGCACGGGTGGC | -0.356 | -0.437 | -0.767 | -0.687 | -0.764 | -0.163 | 0.614 | -0.0464 | -0.464 | -0.23
35 | ATATGTAGGTTACATCCGGGACATTCAGGCTATG | 0.396 | 2.2 | 0.343 | 1.11 | 0.574 | 3.44 | 5.41 | 4.47 | 1.95 | 3.37
36 | CGTCCAAGTTCAAGGTCAGTGAAAGAGACTCGAA | 4.93 | 4.22 | 1.93 | 3.18 | 0.857 | 4.02 | 2.06 | 2.5 | 0.198 | 1.24
37 | TCTTGTAGATCAACAGGAGGTTAAGAACGATCGA | 0.185 | 0.857 | 0.191 | 0.748 | -0.245 | 1.36 | 0.136 | 1.3 | 2.75 | 1.81
38 | CCTATTAGTTGACCATAAGGGCACCCGAAGCTCG | 0.765 | 0.567 | 0.422 | 0.491 | 0.755 | 0.457 | 0.534 | 0.375 | 0.138 | 0.172
39 | ATCGAAAGGTCGACGAGGTGAGTATTCACCGTTT | 4.22 | 3.41 | -0.275 | 2.63 | 0.0468 | 4.26 | 2.45 | 2.99 | 1.55 | 1.94
40 | CAAACTAGGTCAAGGTCAAGGTCGGTTTGTGCCA | 6.47 | 5.41 | 3.72 | 4.28 | 0.954 | 6 | 9.57 | 7.87 | 6.34 | 8.36
41 | TCTCGGAGGACACGAAAGGTCGGAGCTCGACATC | 1.02 | 1.14 | -0.0519 | 0.48 | -0.636 | 1.51 | 0.269 | 1.36 | 1.93 | 1.73
42 | CGAACTAGGTTATTGACAGGACAGTGAATAGTAA | 0.276 | 0.886 | 0.37 | 0.406 | -0.0993 | 2.09 | 2.41 | 2.12 | 0.574 | 1.47
43 | CCGACTGGGGTAAGGTTACCATAACGCACAGCCA | 0.62 | 1.11 | -0.0991 | 1.31 | -0.565 | 2.14 | 2.11 | 2.5 | 0.595 | 1.71
44 | CTCGAAAGGTTGGTTGAGGTGAGTATACGGATAA | 1.15 | 0.487 | -0.0312 | 0.38 | -0.269 | 0.843 | -0.0296 | 0.107 | 0.0087 | 0.291
